These results are taken from PubChem BioAssay (EPA / NIEHS).

SMILES strings stand for the structures. Active and inactive are the calls of the source. Rule for the calls: active = hit-call score of the fitted dose curve at least 0.9, where 1 is the maximum; inactive = score below 0.9.

Holding throughout (conditions): mRNA level, 48 h; actives raise or lower the signal
Read-out in assay [1]: Fatty acid synthase (Homo sapiens) (UniProt P49327)
Kind of assay: LTEA_HepaRG_FASN: Life Technologies and Expression Analysis (LTEA) Assay for Fatty Acid Synthase (FASN) using HepaRG (AID 2283448). An outline of the steps:
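Differentiated HepaRG cells in serum-free induction medium exposed 48 h in duplicate to eight half-log concentrations, top 100 uM, 0.5% DMSO. FASN mRNA by qRT-PCR normalised to ACTB, GAPDH, POLR2A; bidirectional fit versus DMSO.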

Read-out in assay [2]: Cyclin D2 (CCND2), CCND2 (gene 894)
Kind of assay: LTEA_HepaRG_CCND2: Life Technologies and Expression Analysis (LTEA) Assay for Cyclin D2 (CCND2) using HepaRG (AID 2283449).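 Note: CCND2 transcript measured by TaqMan qRT-PCR and normalised to three housekeeping genes.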 An outline of the steps: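 Chemicals in 0.5% DMSO, eight half-log concentrations from 100 uM top, were applied in duplicate for 48 h to human HepaRG cells in serum-free induction medium. CCND2 mRNA by TaqMan qRT-PCR, normalised to ACTB/GAPDH/POLR2A; bidirectional fit versus DMSO.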

Read-out in assay [3]: Cyclin D1 (CCND1), CCND1 (gene 595)
Description: LTEA_HepaRG_CCND1: Life Technologies and Expression Analysis (LTEA) Assay for Cyclin D1 (CCND1) using HepaRG (AID 2283451).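 For AC50: TaqMan qRT-PCR transcript level normalised to ACTB GAPDH and POLR2A housekeeping genes.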 Put shortly:
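qRT-PCR (Fluidigm 96.96 array) read-out of transcript level, housekeeping-normalized (ACTB/GAPDH/POLR2A). HepaRG cells, 48 h chemical exposure, 8-point half-log series from 100 uM, 0.5% DMSO vehicle; gain or loss relative to DMSO baseline.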

Read-out in assay [4]: catalase (CAT), CAT (gene 847)
Kind of assay: LTEA_HepaRG_CAT: Life Technologies and Expression Analysis (LTEA) Assay for catalase (CAT) using HepaRG (AID 2283452). An outline of the steps: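 HepaRG cells in serum-free induction medium, 0.5% DMSO vehicle, exposed 48 h in duplicate over 8 half-log concentrations from 100 uM. CAT mRNA measured by qRT-PCR, normalized to ACTB, GAPDH, POLR2A; bidirectional fit versus DMSO.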

Read-out in assay [5]: flavin-containing dimethylaniline monooxygenases 3 (FMO3), FMO3 (gene 2328)
Kind of assay: LTEA_HepaRG_FMO3: Life Technologies and Expression Analysis (LTEA) Assay for flavin-containing dimethylaniline monooxygenases 3 (FMO3) using HepaRG (AID 2283453). An outline of the steps:
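Differentiated HepaRG cells in serum-free induction medium, exposed 48 h in duplicate to 8 half-log concentrations up to 100 uM in 0.5% DMSO. FMO3 mRNA by qRT-PCR, normalized to ACTB, GAPDH, POLR2A; bidirectional fit vs DMSO.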

Read-out in assay [6]: Cytochrome P450 (CYP1A1), CYP1A1 (gene 1543)
Description: LTEA_HepaRG_CYP1A1: Life Technologies and Expression Analysis (LTEA) Assay for Cytochrome P450 (CYP1A1) using HepaRG (AID 2283454). Put shortly:
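qRT-PCR read-out: CYP1A1 transcript normalized to three housekeeping genes, fitted bidirectionally against 0.5% DMSO vehicle baseline. Human HepaRG cells, 48 h chemical exposure, 8-point half-log series topping at 100 uM.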

Read-out in assay [7]: CFLAR gene, CFLAR (gene 8837)
Description: LTEA_HepaRG_CFLAR: Life Technologies and Expression Analysis (LTEA) Assay for CFLAR gene using HepaRG (AID 2283455). An outline of the steps:
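Differentiated HepaRG cells in serum-free induction medium were exposed 48 h in duplicate to eight half-log concentrations up to 100 uM in 0.5% DMSO; mRNA measured by TaqMan qRT-PCR, normalized to ACTB, GAPDH, POLR2A; bidirectional fitting versus DMSO.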

Read-out in assay [8]: Forkhead box O1 (FOXO1), FOXO1 (gene 2308)
Description: LTEA_HepaRG_FOXO1: Life Technologies and Expression Analysis (LTEA) Assay for Forkhead box O1 (FOXO1) using HepaRG (AID 2283456). An outline of the steps: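 Differentiated HepaRG cells, in serum-free induction medium with 0.5% DMSO, exposed 48 h in duplicate to 8-point half-log series from 100 uM. FOXO1 mRNA measured by TaqMan qRT-PCR, normalized to ACTB, GAPDH, POLR2A; bidirectional fit versus DMSO.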

Read-out in assay [9]: growth arrest and DNA damage 45 (GADD45A), GADD45A (gene 1647)
Kind of assay: LTEA_HepaRG_GADD45A: Life Technologies and Expression Analysis (LTEA) Assay for growth arrest and DNA damage 45 (GADD45A) using HepaRG (AID 2283458). An outline of the steps: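 Differentiated HepaRG cells exposed 48 h in serum-free induction medium to 8 concentrations, top 100 uM in half-log steps, 0.5% DMSO. GADD45A mRNA quantified by qRT-PCR, normalized to ACTB, GAPDH and POLR2A; bidirectional fit versus DMSO.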

Read-out in assay [10]: Forkhead box O3 (FOXO3), FOXO3 (gene 2309)
Kind of assay: LTEA_HepaRG_FOXO3: Life Technologies and Expression Analysis (LTEA) Assay for Forkhead box O3 (FOXO3) using HepaRG (AID 2283459). An outline of the steps: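 Differentiated human HepaRG cells, 48 h post-plating, exposed in duplicate for 48 h in serum-free induction medium; 8-point half-log series from 100 uM in 0.5% DMSO. FOXO3 mRNA by TaqMan qRT-PCR, normalized to ACTB/GAPDH/POLR2A; bidirectional fit versus DMSO.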

Read-out in assay [11]: Cyclin Dependent Kinase Inhibitor 1A (CDKN1A), CDKN1A (gene 1026)
Kind of assay: LTEA_HepaRG_CDKN1A: Life Technologies and Expression Analysis (LTEA) Assay for Cyclin Dependent Kinase Inhibitor 1A (CDKN1A) using HepaRG (AID 2283450). Put shortly: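 HepaRG, 48 h dosing, 8-pt half-log series from 100 uM top, 0.5% DMSO vehicle, duplicates. Readout: TaqMan qRT-PCR of CDKN1A transcript, housekeeping-normalized (ACTB, GAPDH, POLR2A). Up/down curve fit relative to DMSO.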

Read-out in assay [12]: Tumor necrosis factor receptor superfamily member 6 (Homo sapiens) (UniProt P25445)
Kind of assay: LTEA_HepaRG_FAS: Life Technologies and Expression Analysis (LTEA) Assay for Fas cell surface death receptor (FAS) using HepaRG (AID 2283447). Put shortly: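 Differentiated HepaRG cells in serum-free induction medium were exposed 48 h to 8 half-log concentrations up to 100 uM in 0.5% DMSO, in duplicate. FAS mRNA was measured by qRT-PCR normalised to ACTB, GAPDH and POLR2A; bidirectional fit versus DMSO.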

Sequence of Fatty acid synthase (Homo sapiens) (P49327 whole entry, looked up): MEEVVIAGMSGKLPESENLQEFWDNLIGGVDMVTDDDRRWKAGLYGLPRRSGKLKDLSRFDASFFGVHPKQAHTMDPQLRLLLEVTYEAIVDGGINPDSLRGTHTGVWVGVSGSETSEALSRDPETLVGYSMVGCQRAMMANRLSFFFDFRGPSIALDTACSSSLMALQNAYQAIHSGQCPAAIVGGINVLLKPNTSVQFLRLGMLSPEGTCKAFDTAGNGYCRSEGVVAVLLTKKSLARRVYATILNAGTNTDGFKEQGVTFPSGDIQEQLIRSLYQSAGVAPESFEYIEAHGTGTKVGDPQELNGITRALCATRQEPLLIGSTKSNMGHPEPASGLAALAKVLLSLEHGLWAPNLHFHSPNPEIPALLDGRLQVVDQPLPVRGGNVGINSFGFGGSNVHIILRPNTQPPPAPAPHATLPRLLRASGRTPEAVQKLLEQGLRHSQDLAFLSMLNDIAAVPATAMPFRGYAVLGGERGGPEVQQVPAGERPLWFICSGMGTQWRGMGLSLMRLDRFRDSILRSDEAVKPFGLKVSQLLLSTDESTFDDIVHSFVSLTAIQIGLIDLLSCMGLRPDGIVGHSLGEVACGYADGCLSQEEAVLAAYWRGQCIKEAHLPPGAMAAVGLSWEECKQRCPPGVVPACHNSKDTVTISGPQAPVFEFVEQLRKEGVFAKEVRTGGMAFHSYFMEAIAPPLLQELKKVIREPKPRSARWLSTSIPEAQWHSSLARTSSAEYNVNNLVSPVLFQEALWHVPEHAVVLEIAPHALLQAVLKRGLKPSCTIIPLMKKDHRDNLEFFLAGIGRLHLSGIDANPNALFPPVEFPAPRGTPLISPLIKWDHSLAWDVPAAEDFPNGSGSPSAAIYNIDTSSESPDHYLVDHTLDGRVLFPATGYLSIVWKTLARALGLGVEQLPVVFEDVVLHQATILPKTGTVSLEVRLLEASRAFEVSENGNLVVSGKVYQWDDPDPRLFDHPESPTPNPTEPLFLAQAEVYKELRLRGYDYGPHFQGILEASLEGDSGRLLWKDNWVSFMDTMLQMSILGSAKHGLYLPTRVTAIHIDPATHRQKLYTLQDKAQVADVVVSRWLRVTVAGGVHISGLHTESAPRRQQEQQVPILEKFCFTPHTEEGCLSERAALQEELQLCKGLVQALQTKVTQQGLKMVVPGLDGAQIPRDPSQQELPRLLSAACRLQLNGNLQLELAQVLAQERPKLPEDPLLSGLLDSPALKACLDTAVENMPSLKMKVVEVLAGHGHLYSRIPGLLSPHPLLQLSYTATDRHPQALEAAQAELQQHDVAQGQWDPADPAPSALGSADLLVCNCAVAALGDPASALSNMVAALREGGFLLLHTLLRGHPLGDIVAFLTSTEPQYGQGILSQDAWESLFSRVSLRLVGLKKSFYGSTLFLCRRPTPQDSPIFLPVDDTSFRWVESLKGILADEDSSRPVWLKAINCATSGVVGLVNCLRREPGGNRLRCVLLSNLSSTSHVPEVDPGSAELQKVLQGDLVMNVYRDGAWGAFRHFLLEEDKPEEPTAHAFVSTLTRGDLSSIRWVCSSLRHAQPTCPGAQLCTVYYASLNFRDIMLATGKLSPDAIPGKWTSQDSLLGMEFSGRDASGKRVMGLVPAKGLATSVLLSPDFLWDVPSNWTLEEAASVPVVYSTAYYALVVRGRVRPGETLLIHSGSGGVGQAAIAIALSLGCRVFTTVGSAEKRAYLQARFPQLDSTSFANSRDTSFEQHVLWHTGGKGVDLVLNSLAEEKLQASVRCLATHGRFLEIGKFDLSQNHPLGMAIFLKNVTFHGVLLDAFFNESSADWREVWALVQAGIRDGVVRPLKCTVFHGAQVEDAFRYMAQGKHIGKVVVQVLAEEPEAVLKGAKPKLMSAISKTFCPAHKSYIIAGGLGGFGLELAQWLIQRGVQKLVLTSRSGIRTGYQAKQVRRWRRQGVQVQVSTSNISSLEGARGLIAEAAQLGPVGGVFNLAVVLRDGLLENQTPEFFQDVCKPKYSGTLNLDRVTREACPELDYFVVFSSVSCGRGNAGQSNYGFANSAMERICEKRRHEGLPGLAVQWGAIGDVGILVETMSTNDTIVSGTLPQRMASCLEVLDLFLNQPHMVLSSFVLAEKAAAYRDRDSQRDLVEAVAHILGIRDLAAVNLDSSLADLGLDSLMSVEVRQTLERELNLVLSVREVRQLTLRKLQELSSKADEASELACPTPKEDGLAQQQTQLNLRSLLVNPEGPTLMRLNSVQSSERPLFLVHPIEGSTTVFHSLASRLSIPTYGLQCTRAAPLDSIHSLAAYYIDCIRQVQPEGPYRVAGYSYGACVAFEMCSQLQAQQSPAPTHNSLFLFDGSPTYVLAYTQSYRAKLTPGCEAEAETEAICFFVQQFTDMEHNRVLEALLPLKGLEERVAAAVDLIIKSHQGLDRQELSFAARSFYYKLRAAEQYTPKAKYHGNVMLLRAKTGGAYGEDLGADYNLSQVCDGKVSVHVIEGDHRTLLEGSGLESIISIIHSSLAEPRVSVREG

Consider `CCNC(=O)NC(=O)C(C#N)=NOC`, for which the compound was classed as inactive in assay [1], in assay [2], in assay [3], in assay [4], in assay [5] and in assay [7]. Also, the compound was classed as inactive in [8] and in [10]. The figures for the AC50 in [6] and in [9] were 50 µM (active) and 0.361 µM (active), respectively.

Take `CO/N=C(/C1=NOCCO1)c1ccccc1Oc1ncnc(Oc2ccccc2Cl)c1F`: the AC50 (as a rule, the concentration at which the activity in the assay is half-maximal) in [1] was 62.7 µM (active); in assay [11] it was 28.5 µM (active); in [4], 19.7 µM (active); in assay [5], 24.9 µM (active); in assay [6], 33 µM (active); in [8] it was 10 µM (active). For the same compound, the AC50 in assay [9] was 29.6 µM (active). Also, the outcome in assay [2], in assay [3], in [7] and in [10] was inactive.

`CS(=O)(=O)c1cc(C(F)(F)F)ccc1C(=O)c1cnoc1C1CC1`: the call in assay [12], in assay [1], in assay [2], in [3], in assay [5] and in [7] was inactive. Further, the outcome in [8], in assay [9] and in assay [10] was inactive. Further, in assay [6], the AC50 is 78 µM (active).

For the compound `Cc1ccc(N=CN(C)C=Nc2ccc(C)cc2C)c(C)c1`, the call in [12], in assay [1], in assay [3], in assay [4], in [5] and in assay [7] was inactive. Moreover, the compound was called inactive in assay [8], in assay [9] and in [10]. Besides, the half-maximal activity concentration (AC50) in [6] is 41.2 µM (active).

As to `Clc1cccc(C(Cl)(Cl)Cl)n1`, the call in [1], in assay [2], in assay [11], in assay [3], in [5] and in [6] was inactive. Besides, the result in assay [7], in assay [8] and in assay [10] was inactive. Besides, the AC50 in assay [9] is 89.4 µM (active).

As to `CC(C)N1C(=O)N(c2ccccc2)CSC1=NC(C)(C)C`, the outcome in [1], in assay [2], in assay [3], in assay [6], in assay [7] and in assay [8] was inactive. In addition, the call in assay [10] was inactive. Moreover, the AC50 in assay [11] was 85.2 µM (active); in assay [5], 91.2 µM (active); in assay [9], 81.2 µM (active).

As to `Cc1cc(C)nc(Nc2ccccc2)n1`, the outcome in assay [12], in assay [1], in [3], in [4], in assay [5] and in [7] was inactive. The outcome in [8], in assay [9] and in assay [10] was inactive. The AC50 in [6] was 1.2 µM (active).

Take `CNC(=O)N(C)c1nnc(C(C)(C)C)s1`: the outcome in [12], in [1], in [3], in [5], in assay [7] and in assay [8] was inactive. The outcome in assay [9] and in assay [10] was inactive. Besides, in assay [6], the AC50 was 42.9 µM (active).

For `CN=C=S`, the call in [12], in [1], in [2], in assay [11], in assay [3] and in assay [5] was inactive. In addition, the outcome in assay [6], in [7], in assay [8], in assay [9] and in [10] was inactive.

For the compound `CC(C)C1(C)N=C(c2ncccc2C(=O)O)NC1=O` (stereo not given), the compound was classed as inactive in [1], in [11], in assay [3], in assay [5], in [6] and in [7]. In addition, the compound was called inactive in assay [8], in assay [9] and in [10].

Regarding `Cn1c(-c2ccccc2)cc(-c2ccccc2)[n+]1C`, the AC50 in assay [1] is 11.7 µM (active); in assay [11], 50 µM (active); in [3], 75.6 µM (active); in assay [5], 50 µM (active); in assay [6], 75 µM (active); in assay [7] it was 82.3 µM (active). Also, the AC50 in assay [8] is 77.7 µM (active); in assay [10] it was 2.57 µM (active). Moreover, the result in assay [2] and in assay [9] was inactive.
